# Results filed as inconclusive are left out. Calls of active or inactive are those of the source. Rule for the calls, unless noted: active = hit-call score of the fitted dose curve at least 0.9, where 1 is the maximum; inactive = score below 0.9.
# Columns and labels:
# [1] = target: Estrogen receptor beta (Homo sapiens) (UniProt Q92731); test: OT_ER_ERbERb_0480: Odyssey Thera (OT) 8-hour HEK293T Protein-Complementation Assay for Estrogen Receptor-beta/-beta Homodimer (AID 2283357; active = hit-call score of the fitted dose curve at least 0.9, where 1 is the maximum;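 note: active means signal gain over DMSO baseline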)
# Chain of Estrogen receptor beta (Homo sapiens) (Q92731 whole entry, looked up, the tested form may be a part): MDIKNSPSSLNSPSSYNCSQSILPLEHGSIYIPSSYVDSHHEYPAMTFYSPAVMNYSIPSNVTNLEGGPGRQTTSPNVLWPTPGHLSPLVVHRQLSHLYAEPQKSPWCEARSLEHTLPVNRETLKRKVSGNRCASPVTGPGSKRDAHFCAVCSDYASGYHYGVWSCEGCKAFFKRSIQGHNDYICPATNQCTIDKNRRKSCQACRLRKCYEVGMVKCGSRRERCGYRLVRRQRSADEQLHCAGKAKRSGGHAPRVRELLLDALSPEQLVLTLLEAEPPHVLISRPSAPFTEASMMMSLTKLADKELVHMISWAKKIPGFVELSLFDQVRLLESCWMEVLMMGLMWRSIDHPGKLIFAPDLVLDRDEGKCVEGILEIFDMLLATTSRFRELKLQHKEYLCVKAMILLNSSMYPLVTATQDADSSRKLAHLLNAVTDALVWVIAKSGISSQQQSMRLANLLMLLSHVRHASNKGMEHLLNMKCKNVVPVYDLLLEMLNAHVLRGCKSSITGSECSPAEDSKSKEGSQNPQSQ
# Outline: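 Fluorescence gain from complemented reporter fragments on ER-beta LBD homodimer in HEK293T was quantified against DMSO controls after 8 h treatment, fixation in 4% formaldehyde and Draq5 staining.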
# [2] = BSK_3C_VCAM1: BioMAP Diversity Plus: 3C Assay for Vascular cell adhesion molecule 1 (VCAM1) Biomarker Activity (AID 2282999); conditions: BioMAP 3C HUVEC, VCAM1 ELISA, cytokine-stimulated; actives raise or lower the signal
# Outline: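 Vascular primary endothelium (human umbilical vein) was exposed to chemicals and assayed 24 h later. VCAM-1 levels came from ELISA, with DMSO serving as baseline for bidirectional fitting.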
# [3] = BSK_3C_Proliferation: Cell Proliferation Assessment in the BioMAP Diversity Plus: 3C Assay (AID 2283006); conditions: primary human endothelial cells (HUVEC);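 for AC50: potency may reflect either rise or fall in cell number versus DMSO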
# Outline: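 Proliferation as total protein: sulforhodamine B (0.1%) stain of TCA-fixed subconfluent human umbilical vein endothelial cells, absorbance 560 nm, 48 h after dosing. Activity fitted in both directions against DMSO baseline.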
# [4] = read-out: E-selectin (Homo sapiens) (UniProt P16581); test: BSK_3C_Eselectin: BioMAP Diversity Plus: 3C Assay for Eselectin Biomarker Activity (AID 2283015); conditions: primary human endothelial cells (HUVEC); actives raise or lower the signal;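 for outcome: cell surface E-selectin protein quantified by ELISA 24 h after dosing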
# Outline: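 Endpoint derived by bidirectional fitting against DMSO vehicle; signal is ELISA-detected E-selectin from primary HUVEC at 24 h post-dosing, with parallel SRB staining (0.1% SRB, 560 nm) flagging cytotoxicity.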
# [5] = read-out: Human Leukocyte Antigen - DR isotype (HLADR), HLA-DRA (gene 3122); test: BSK_3C_HLADR: BioMAP Diversity Plus: 3C Assay for Human Leukocyte Antigen - DR isotype (HLADR) Biomarker Activity (AID 2283019); conditions: primary human endothelial cells (HUVEC); actives raise or lower the signal;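 for outcome: ELISA of cell-surface HLA-DR on HUVEC 24 h after dosing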
# Outline: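 Compound added to primary HUVEC cultures, 24 h incubation, then HLA-DR determined by ELISA; endpoint derived by bidirectional fitting relative to DMSO negative control.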
# [6] = BSK_BE3C_SRB: Viability Assessment in the BioMAP Diversity Plus: BE3C Assay (AID 2283028); conditions: primary human bronchial epithelial cells
# Outline: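 SRB total-protein staining (0.1%, after TCA fixation) of chemically dosed human bronchial epithelial primary cells at 24 h; DMSO serves as the negative control for bidirectional curve fitting.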
# [7] = read-out: Thrombomodulin, THBD (gene 7056); test: BSK_3C_Thrombomodulin: BioMAP Diversity Plus: 3C Assay for Thrombomodulin Biomarker Activity (AID 2283029); conditions: primary human endothelial cells (HUVEC); actives raise or lower the signal
# Outline: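 ELISA measurement of thrombomodulin on HUVEC surface 24 h after chemical dosing; activity fitted in both directions relative to DMSO vehicle.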
# [8] = read-out: Vascular cell adhesion molecule 1 (VCAM1), VCAM1 (gene 7412); test: BSK_4H_VCAM1: BioMAP Diversity Plus: 4H Assay for Vascular cell adhesion molecule 1 (VCAM1) Biomarker Activity (AID 2283033); conditions: primary human endothelial cells (HUVEC); actives raise or lower the signal;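 for outcome: cell-surface VCAM-1 protein measured by ELISA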
# Outline: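 VCAM-1 ELISA read 24 h after chemical dosing of HUVEC in the BioMAP 4H system, with gain or loss of signal fitted relative to DMSO. Parallel SRB staining (560 nm) checked overt cytotoxicity.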
# [9] = read-out: Interferon-gamma inducible Protein 10 (IP10), CXCL10 (gene 3627); test: BSK_BE3C_IP10: BioMAP Diversity Plus: BE3C Assay for Interferon-gamma inducible Protein 10 (IP10) Biomarker Activity (AID 2283034); conditions: primary human bronchial epithelial cells; actives raise or lower the signal
# Outline: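 IP-10 quantified by ELISA in human primary bronchial epithelial cell cultures at 24 hours post-dosing. Gain or loss of signal fitted relative to DMSO; parallel SRB staining assessed overt cytotoxicity.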
# [10] = read-out: Urokinase-type plasminogen activator receptor (uPAR), PLAUR (gene 5329); test: BSK_BE3C_uPAR: BioMAP Diversity Plus: BE3C Assay for Urokinase-type plasminogen activator receptor (uPAR) Biomarker Activity (AID 2283039); conditions: primary human bronchial epithelial cells; actives raise or lower the signal;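 for outcome: cells exposed to compound for one day before measurement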
# Outline: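 uPAR levels were measured by ELISA after 24 h compound treatment of primary human bronchial epithelial cells, fitted in both directions relative to DMSO. Parallel SRB staining served as the cytotoxicity read-out.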
# [11] = read-out: Interleukin-6 (IL6), IL6 (gene 3569); test: BSK_CASM3C_IL6: BioMAP Diversity Plus: CASM3C Assay for Interleukin-6 (IL6) Biomarker Activity for (AID 2283040); conditions: primary human coronary artery smooth muscle cells; actives raise or lower the signal
# [12] = read-out: Interleukin-8 (IL8), CXCL8 (gene 3576); test: BSK_CASM3C_IL8: BioMAP Diversity Plus: CASM3C Assay for Interleukin-8 (IL8) Biomarker Activity (AID 2283042); conditions: primary human coronary artery smooth muscle cells; actives raise or lower the signal;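 note: IL-8 protein level quantified by ELISA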
# [13] = read-out: Low-density lipoprotein receptor (LDLR), LDLR (gene 3949); test: BSK_CASM3C_LDLR: BioMAP Diversity Plus: CASM3C Assay for Low-density lipoprotein receptor (LDLR) Biomarker Activity (AID 2283045); conditions: primary human coronary artery smooth muscle cells; actives raise or lower the signal;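 note: LDLR protein level on the cell surface quantified by ELISA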
# [14] = read-out: Monocyte Chemoattractant Protein-1 (MCP1), CCL2 (gene 6347); test: BSK_CASM3C_MCP1: BioMAP Diversity Plus: CASM3C Assay for Monocyte Chemoattractant Protein-1 (MCP1) Biomarker Activity (AID 2283046); conditions: primary human coronary artery smooth muscle cells; actives raise or lower the signal;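 note: MCP-1 level quantified by ELISA 24 h after dosing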
# [15] = BSK_CASM3C_Proliferation: Cell Proliferation Assessment in the BioMAP Diversity Plus: CASM3C Assay (AID 2283047); conditions: primary human coronary artery smooth muscle cells;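 note: sub-confluent cells exposed 48 h before staining; fitted both ways against DMSO so gain or loss of cell number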
# [16] = read-out: Monokine induced gamma interferon (MIG), CXCL9 (gene 4283); test: BSK_CASM3C_MIG: BioMAP Diversity Plus: CASM3C Assay for Monokine induced gamma interferon (MIG) Biomarker Activity (AID 2283048); conditions: primary human coronary artery smooth muscle cells; actives raise or lower the signal;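 note: MIG protein level measured by ELISA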
# CD38, CD38 (gene 952) = test: BSK_SAg_CD38: BioMAP Diversity Plus: SAg Assay for CD38 Biomarker Activity (AID 2283087); conditions: primary human HUVEC with PBMC; actives raise or lower the signal
# Outline: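 CD38 quantified by ELISA (fluorescence) in a superantigen-activated endothelial cell–PBMC co-culture at 24 h post-dose. Activity fitted in both directions relative to DMSO; parallel SRB and Alamar Blue cytotoxicity read-outs.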
# [17] = read-out: Monocyte Chemoattractant Protein-1 (MCP1), CCL2 (gene 6347); test: BSK_SAg_MCP1: BioMAP Diversity Plus: SAg Assay for Monocyte Chemoattractant Protein-1 (MCP1) Biomarker Activity (AID 2283090); conditions: primary human HUVEC with PBMC; actives raise or lower the signal
# Outline: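 Values derive from bidirectional fitting of ELISA-measured MCP1 against DMSO controls. Readings were taken 24 h after dosing human vascular endothelial cells co-cultured with peripheral blood mononuclear cells under superantigen stimulation.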
# [18] = read-out: E-selectin (Homo sapiens) (UniProt P16581); test: BSK_SAg_Eselectin: BioMAP Diversity Plus: SAg Assay for Eselectin Biomarker Activity (AID 2283091); conditions: primary human HUVEC with PBMC; actives raise or lower the signal
# Outline: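 Endpoint values derive from bidirectional fitting relative to DMSO, using ELISA-measured E-selectin in a human vascular co-culture (umbilical vein endothelium plus PBMC) sampled 24 h after dosing.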
# [19] = BSK_SAg_PBMCCytotoxicity: PBMC Cytotoxicity Assessment in the BioMAP Diversity Plus: SAg Assay (AID 2283093); conditions: primary human HUVEC with PBMC;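 note: PBMC viability measured as Alamar Blue reduction fluorescence at 546/580 nm; fitted both ways against DMSO so a hit may be loss or gain of signal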;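 for AC50: PBMC superantigen activated with SEB plus TSST-1 one hour after compound addition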
# Outline: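 Alamar Blue reduction (6 h, 546/580 nm) reports PBMC cytotoxicity after 90 h superantigen activation (SEB, TSST-1; 20 ng/mL final each) with 1 h compound pre-treatment. Gain or loss of signal fitted versus DMSO.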
# Chain of E-selectin (Homo sapiens) (P16581 whole entry, looked up): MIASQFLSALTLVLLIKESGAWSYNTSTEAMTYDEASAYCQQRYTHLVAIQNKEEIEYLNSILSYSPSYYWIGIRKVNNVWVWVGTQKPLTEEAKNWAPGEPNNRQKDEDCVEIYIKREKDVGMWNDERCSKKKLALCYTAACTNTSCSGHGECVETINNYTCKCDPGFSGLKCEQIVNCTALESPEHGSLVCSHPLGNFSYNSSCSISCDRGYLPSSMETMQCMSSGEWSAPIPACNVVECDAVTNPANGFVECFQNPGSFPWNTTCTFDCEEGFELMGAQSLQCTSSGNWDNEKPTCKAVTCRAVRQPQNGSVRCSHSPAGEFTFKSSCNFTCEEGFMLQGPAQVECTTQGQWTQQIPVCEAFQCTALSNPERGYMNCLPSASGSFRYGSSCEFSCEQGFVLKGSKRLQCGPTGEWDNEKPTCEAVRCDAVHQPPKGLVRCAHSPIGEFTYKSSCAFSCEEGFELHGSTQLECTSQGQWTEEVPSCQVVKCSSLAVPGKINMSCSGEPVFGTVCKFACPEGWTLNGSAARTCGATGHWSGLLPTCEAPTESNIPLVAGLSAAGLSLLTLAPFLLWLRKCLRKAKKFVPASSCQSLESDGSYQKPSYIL
smiles,measurement,setting,value
CCCCCCCCCCCCCCCC[N+](C)(C)C,outcome,[1],inactive
C=CCN(CC=C)C(=O)C(Cl)Cl,outcome,[2],inactive
same,outcome,[3],inactive
same,outcome,[4],inactive
same,outcome,[5],inactive
same,outcome,[6],inactive
same,outcome,[7],inactive
same,outcome,[8],inactive
same,outcome,[9],inactive
same,outcome,[10],inactive
same,outcome,[11],inactive
same,outcome,[12],inactive
same,outcome,[13],inactive
same,outcome,[14],inactive
same,outcome,[15],inactive
same,outcome,[16],inactive
same,outcome,"CD38, CD38 (gene 952)",inactive
same,outcome,[17],inactive
same,outcome,[18],inactive
same,outcome,[19],inactive
same,outcome,[1],inactive
CC[N+](=O)[O-],outcome,[1],inactive
Cc1ccc(C)c2ccccc12,outcome,[1],inactive
CC(=O)C=Cc1ccccc1,outcome,[1],inactive
CC(C)(C)C(O)C(Oc1ccc(-c2ccccc2)cc1)n1cncn1 (stereo not drawn),outcome,[2],inactive
same,AC50,[3],31 µM (active)
same,AC50,[4],29.9 µM (active)
same,AC50,[5],30.6 µM (active)
same,outcome,[6],inactive
same,outcome,[7],inactive
same,AC50,[8],31.5 µM (active)
same,AC50,[9],6.71 µM (active)
same,outcome,[10],inactive
same,AC50,[11],30.9 µM (active)
same,outcome,[12],inactive
same,AC50,[13],20 µM (active)
same,AC50,[14],29.2 µM (active)
same,AC50,[15],26.3 µM (active)
same,outcome,[16],inactive
same,outcome,"CD38, CD38 (gene 952)",inactive
same,outcome,[17],inactive
same,outcome,[18],inactive
same,outcome,[19],inactive
CC(C)[C@@H](C(=O)O[C@@H](C#N)c1cccc(Oc2ccccc2)c1)c1ccc(Cl)cc1,outcome,[1],inactive
CNC(=N[N+](=O)[O-])NCC1CCOC1 (stereo not drawn),outcome,[1],inactive
O=c1c2ccccc2c(=O)c2c1cc(Cl)c1[nH]c3c([nH]c12)c(Cl)cc1c(=O)c2ccccc2c(=O)c13,outcome,[2],inactive
same,outcome,[3],inactive
same,outcome,[4],inactive
same,outcome,[5],inactive
same,outcome,[6],inactive
same,outcome,[7],inactive
same,outcome,[8],inactive
same,outcome,[9],inactive
same,outcome,[10],inactive
same,outcome,[11],inactive
same,outcome,[12],inactive
same,outcome,[13],inactive
same,outcome,[14],inactive
same,outcome,[15],inactive
same,outcome,[16],inactive
same,outcome,"CD38, CD38 (gene 952)",inactive
same,outcome,[17],inactive
same,outcome,[18],inactive
same,outcome,[19],inactive
O=C(CCl)c1ccccc1,AC50,[2],3.06 µM (active)
same,AC50,[3],6.81 µM (active)
same,AC50,[4],6.97 µM (active)
same,AC50,[5],3.04 µM (active)
same,outcome,[6],inactive
same,outcome,[7],inactive
same,AC50,[8],3.54 µM (active)
same,AC50,[9],29.9 µM (active)
same,outcome,[10],inactive
same,AC50,[11],12.7 µM (active)
same,AC50,[12],11.2 µM (active)
same,AC50,[13],33 µM (active)
same,AC50,[14],12.5 µM (active)
same,AC50,[15],2.44 µM (active)
same,AC50,[16],10.5 µM (active)
same,AC50,"CD38, CD38 (gene 952)",4.55 µM (active)
same,AC50,[17],6.73 µM (active)
same,AC50,[18],3.31 µM (active)
same,AC50,[19],4.68 µM (active)
O=S(=O)(c1ccccc1)c1ccccc1,outcome,[2],inactive
same,outcome,[3],inactive
same,outcome,[4],inactive
same,outcome,[5],inactive
same,outcome,[6],inactive
same,outcome,[7],inactive
same,outcome,[8],inactive
same,outcome,[9],inactive
same,outcome,[10],inactive
same,outcome,[11],inactive
same,outcome,[12],inactive
same,outcome,[13],inactive
same,outcome,[14],inactive
same,outcome,[15],inactive
same,outcome,[16],inactive
same,outcome,"CD38, CD38 (gene 952)",inactive
same,outcome,[17],inactive
same,outcome,[18],inactive
same,outcome,[19],inactive
CCC(=O)c1ccc(Cl)cc1,outcome,[1],inactive
CN(C)C(=O)C(c1ccccc1)c1ccccc1,outcome,[1],inactive
Nc1ccc(Cl)c(Cl)c1,outcome,[1],inactive
Cc1ccc(OP(=O)(Oc2ccc(C)cc2)Oc2ccc(C)cc2)cc1 (tested in a mixture with another compound),outcome,[2],inactive
same,AC50,[3],7.47 µM (active)
same,outcome,[4],inactive
same,AC50,[5],20 µM (active)
same,outcome,[6],inactive
same,AC50,[7],3.59 µM (active)
same,outcome,[8],inactive
same,outcome,[9],inactive
same,AC50,[10],4.16 µM (active)
same,outcome,[11],inactive
same,outcome,[12],inactive
same,outcome,[13],inactive
same,outcome,[14],inactive
same,outcome,[15],inactive
same,outcome,[16],inactive
same,AC50,"CD38, CD38 (gene 952)",20 µM (active)
same,AC50,[17],20 µM (active)
same,AC50,[18],20 µM (active)
same,outcome,[19],inactive
N#CCCCCC#N,outcome,[2],inactive
same,outcome,[3],inactive
same,outcome,[4],inactive
same,outcome,[5],inactive
same,outcome,[6],inactive
same,outcome,[7],inactive
same,outcome,[8],inactive
same,outcome,[9],inactive
same,outcome,[10],inactive
same,outcome,[11],inactive
same,outcome,[12],inactive
same,outcome,[13],inactive
same,outcome,[14],inactive
same,outcome,[15],inactive
same,outcome,[16],inactive
same,outcome,"CD38, CD38 (gene 952)",inactive
same,outcome,[17],inactive
same,outcome,[18],inactive
same,outcome,[19],inactive
